Among the data in PubChem BioAssay (NCI) are growth values, retold here.

Structures are written as SMILES. This is part of a sample that, as a whole, favours compounds with a hit. Of some 83,000 tested, about 20% had one in any assay.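 For each line, cells grew in 96-well plates with the test compound present at a single concentration for 48 hours.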 Values without a mark were called inactive. The source made the active and inactive calls. How the source made its calls: active means growth percent below 10; inactive means the rest.

In one test the test system is NCI-H23 lung. The experiment in a line: NCI-60 one-dose screen, 48 h (100 = growth as untreated, 0 = no growth, -100 = all killed). As to conditions: 10 µM unless noted.
As to `O=S(=O)(Nc1ccc(-n2cnc3cc(-c4ccc(O)cc4)ccc32)cc1)c1ccccc1`, the growth is 99.8%.

Turning to `O=S(=O)(NCCNc1nccc(-c2c(-c3cccc(O)c3)nc3occn23)n1)c1ccc(Cl)cc1`, the growth is 103%.

Regarding `COc1cc(C2=NN(C(C)=O)C(c3cc(OC)c(OC)c(OC)c3)C2)ccc1O` (stereo unspecified), the growth is 29.5%.

With `N/C(=N\C(N)=N\c1nc2ccccc2s1)c1cccc(Cl)c1`, the growth was 58.4%.

For the compound `C=C(C)[C@@H]1CC[C@]2(C(=O)N3CCN(C)CC3)CC[C@]3(C)[C@H](CC[C@@H]4[C@@]5(C)CC[C@H](OCCC#N)C(C)(C)[C@@H]5CC[C@]43C)[C@@H]12`, the growth is 100%.

Take `O=C(/C=C(O)/C=C/c1ccc(SC(F)(F)F)cc1)/C=C/c1ccc(SC(F)(F)F)cc1`: the growth was 83.2%.

Regarding `COc1cc(/C(C)=C(\c2ccc(Cl)cc2)c2ccc(OCCN(C)C)cc2)ccc1F`, the growth was 76.5%.

Turning to `COc1cc2oc(-c3cccc(C(=O)Nc4ccc(Cl)cc4)c3)cc(=O)c2c(O)c1OC`, the growth was 72.6%.

For `COc1ccc2nc(-c3ccc(-c4noc(-c5cc(OC)c(OC)c(OC)c5)n4)cc3)[nH]c2c1`, the growth was 63.8%.

As to `COC1=CC(=O)c2ccccc2C1=O`, the growth was 48.9%.

With `CC(=O)Nc1cccc(-c2ccc3c(c2)NC(=O)/C3=C\c2ccc[nH]2)c1`, the growth was 27.8%.

As to `COc1c(Cl)c2c(c(OC)c1OC)-c1ccc(SC)c(=O)cc1[C@@H](NC(=O)OCC(F)(F)F)CC2`, the growth was 34.1%.

In the case of `COc1cc(/C=N/NC(=O)c2cnn3c2NC(c2ccccc2)C3)ccc1Oc1ccccc1` (stereo unspecified), the growth is 43.8%.

Consider `COc1cc(C(=O)Nc2cc3c(cc2Oc2cc(C)cc(C)c2)C(=O)N(C)[C@@H](CC(=O)N(C)O)C(=O)N3)c(Br)c(OC)c1OC`, for which the growth was -20.4% (active).

Turning to `COc1cc2cc(CN3CCN(c4nccc(-c5ccc6ccccc6c5)n4)CC3)c(=O)[nH]c2cc1OC`, the growth is 97.3%.

Consider `N#C/C(=C\c1c(-c2ccccc2)[nH]c2ccccc12)C(=O)c1ccc(Cl)cc1`, for which the growth was 36.9%.

`NS(=O)(=O)c1ccc(CCn2c(SCC(=O)c3ccc(Cl)cc3)nc3ccccc3c2=O)cc1`: the growth is 95.2%.

On to `CC(C)(C)c1ccc(NS(=O)(=O)c2ccc3nc(NC(=O)c4cnccn4)[nH]c3c2)cc1`, for which the growth was 52%.

Consider `CCCCCN1C=C/C(=C\C(=O)N(C)c2ccc(OC(F)(F)F)cc2)c2ccccc21`, for which the growth was 87.1%.

For the compound `CCc1c2c(nc3ccc(OCc4ccc(B(O)O)cc4)cc13)-c1cc3c(c(=O)n1C2)COC(=O)[C@]3(O)CC`, the growth was -35.8% (active).

Take `COc1cccc(C(=O)NNc2nc(Cl)nc(N3CCN(C(c4ccccc4)c4ccccc4)CC3)n2)c1`: the growth is 45.3%.

Take `COc1cccc(/C=N/NC(=O)c2cnn3c2NC(c2ccccc2)C3)c1Oc1ccccc1` (stereo unspecified): the growth is 95.5%.

In the case of `COc1ccc(/C=C/C(=O)Nc2cc(/C=C\c3cc(OC)c(OC)c(OC)c3)cc(OC)c2OC)cc1OC`, the growth was 0.824% (active).

Turning to `COc1cc2oc(-c3cccc(C(=O)Nc4ccc5c(c4)OCO5)c3)cc(=O)c2c(O)c1OC`, the growth was 72.7%.

On to `Nc1c(S(=O)(=O)O)cc2c3c(cccc13)C(=O)OC2=O`, for which the growth was 94.9%.

For `O=C1Nc2ccccc2/C1=C\c1c(-c2ccccc2)nc2ccccn12`, the growth is 8.45% (active).

On to `COc1ccc(-c2[nH][nH]c(=O)c2-c2nc3ccccc3s2)cc1`, for which the growth is 105%.

On to `Cc1ccc(-c2csc(NC(=O)CSc3nc(-c4ccccc4)cc(=O)[nH]3)n2)cc1`, for which the growth was 92.2%.

In the case of `Oc1cccc(CCc2ccc(Oc3cc(CCc4cccc(O)c4)cc(O)c3O)cc2)c1`, the growth was 89%.

With `CCOc1cccc(-c2nc(N)nc(Nc3ccccc3SSc3ccccc3Nc3nc(N)nc(-c4cccc(OCC)c4)n3)n2)c1`, the growth is 43.8%.

Turning to `Nc1n[nH]c2cccc(C#Cc3cccc(C(=O)Nc4cccc(C(F)(F)F)c4)c3)c12`, the growth was 54%.

In the case of `O=C(Nc1ccc(Cl)cc1)c1cc(NCc2cc(O)ccc2O)ccc1O`, the growth was 93.2%.

`COc1cc(/C=C2\COc3ccc(-c4ccccc4)cc3C2=O)cc(OC)c1`: the growth was 70.1%.

Regarding `Cc1c(C(=O)NCCC(=O)NO)sc2ncnc(Nc3ccc(NC(=O)Nc4cccc(C(F)(F)F)c4)cc3)c12`, the growth is 100%.

For the compound `Cc1cc(C)c(S(=O)(=O)Oc2ccccc2[N+](=O)[O-])c(C)c1`, the growth was 32.9%.

In the case of `CCCC/C=N/NC(=S)NCc1ccccc1`, the growth was 103%.

For `O=C(Nc1ccc(-c2ccc3c(c2)NC(=O)/C3=C\c2ccc[nH]2)cc1)NC1CC1`, the growth is 55.1%.

For `NCCCCCCNc1cc(-c2cccc(OC(F)(F)F)c2)nc2ccc(N3CCCC3)cc12`, the growth is 0.0621% (active).

The next test deals with NCI-H226 lung. Described as above. The note with it: 10 µM unless noted.
With `O=S(=O)(Nc1ccc(-n2cnc3cc(-c4ccc(O)cc4)ccc32)cc1)c1ccccc1`, the growth is 92.1%.

`O=S(=O)(NCCNc1nccc(-c2c(-c3cccc(O)c3)nc3occn23)n1)c1ccc(Cl)cc1`: the growth was 109%.

In the case of `COc1cc(C2=NN(C(C)=O)C(c3cc(OC)c(OC)c(OC)c3)C2)ccc1O` (stereo unspecified), the growth is 38.5%.

For the compound `N/C(=N\C(N)=N\c1nc2ccccc2s1)c1cccc(Cl)c1`, the growth was 85.6%.

Consider `C=C(C)[C@@H]1CC[C@]2(C(=O)N3CCN(C)CC3)CC[C@]3(C)[C@H](CC[C@@H]4[C@@]5(C)CC[C@H](OCCC#N)C(C)(C)[C@@H]5CC[C@]43C)[C@@H]12`, for which the growth is 89.4%.

In the case of `O=C(/C=C(O)/C=C/c1ccc(SC(F)(F)F)cc1)/C=C/c1ccc(SC(F)(F)F)cc1`, the growth was 100%.

In the case of `COc1cc(/C(C)=C(\c2ccc(Cl)cc2)c2ccc(OCCN(C)C)cc2)ccc1F`, the growth was 91%.

With `COc1cc2oc(-c3cccc(C(=O)Nc4ccc(Cl)cc4)c3)cc(=O)c2c(O)c1OC`, the growth is 66.4%.

With `COc1ccc2nc(-c3ccc(-c4noc(-c5cc(OC)c(OC)c(OC)c5)n4)cc3)[nH]c2c1`, the growth is 86%.

On to `COC1=CC(=O)c2ccccc2C1=O`, for which the growth is 104%.

Consider `CC(=O)Nc1cccc(-c2ccc3c(c2)NC(=O)/C3=C\c2ccc[nH]2)c1`, for which the growth was 52.7%.

With `COc1c(Cl)c2c(c(OC)c1OC)-c1ccc(SC)c(=O)cc1[C@@H](NC(=O)OCC(F)(F)F)CC2`, the growth was 16.4%.

In the case of `COc1cc(/C=N/NC(=O)c2cnn3c2NC(c2ccccc2)C3)ccc1Oc1ccccc1` (stereo unspecified), the growth is 54.1%.

Turning to `COc1cc(C(=O)Nc2cc3c(cc2Oc2cc(C)cc(C)c2)C(=O)N(C)[C@@H](CC(=O)N(C)O)C(=O)N3)c(Br)c(OC)c1OC`, the growth is -17.2% (active).

Regarding `COc1cc2cc(CN3CCN(c4nccc(-c5ccc6ccccc6c5)n4)CC3)c(=O)[nH]c2cc1OC`, the growth is 96.5%.

In the case of `N#C/C(=C\c1c(-c2ccccc2)[nH]c2ccccc12)C(=O)c1ccc(Cl)cc1`, the growth was 69%.

Turning to `NS(=O)(=O)c1ccc(CCn2c(SCC(=O)c3ccc(Cl)cc3)nc3ccccc3c2=O)cc1`, the growth is 104%.

Turning to `CC(C)(C)c1ccc(NS(=O)(=O)c2ccc3nc(NC(=O)c4cnccn4)[nH]c3c2)cc1`, the growth was 44.3%.

Turning to `CCCCCN1C=C/C(=C\C(=O)N(C)c2ccc(OC(F)(F)F)cc2)c2ccccc21`, the growth was 95%.

Turning to `CCc1c2c(nc3ccc(OCc4ccc(B(O)O)cc4)cc13)-c1cc3c(c(=O)n1C2)COC(=O)[C@]3(O)CC`, the growth is -21.4% (active).

With `COc1cccc(C(=O)NNc2nc(Cl)nc(N3CCN(C(c4ccccc4)c4ccccc4)CC3)n2)c1`, the growth is 94.9%.

`COc1cccc(/C=N/NC(=O)c2cnn3c2NC(c2ccccc2)C3)c1Oc1ccccc1` (stereo unspecified): the growth is 97.7%.

On to `COc1ccc(/C=C/C(=O)Nc2cc(/C=C\c3cc(OC)c(OC)c(OC)c3)cc(OC)c2OC)cc1OC`, for which the growth was 37.6%.

For `COc1cc2oc(-c3cccc(C(=O)Nc4ccc5c(c4)OCO5)c3)cc(=O)c2c(O)c1OC`, the growth was 78.5%.

In the case of `Nc1c(S(=O)(=O)O)cc2c3c(cccc13)C(=O)OC2=O`, the growth is 105%.

Consider `O=C1Nc2ccccc2/C1=C\c1c(-c2ccccc2)nc2ccccn12`, for which the growth is 57.6%.

For the compound `COc1ccc(-c2[nH][nH]c(=O)c2-c2nc3ccccc3s2)cc1`, the growth was 98%.

For `Cc1ccc(-c2csc(NC(=O)CSc3nc(-c4ccccc4)cc(=O)[nH]3)n2)cc1`, the growth is 103%.

`Oc1cccc(CCc2ccc(Oc3cc(CCc4cccc(O)c4)cc(O)c3O)cc2)c1`: the growth was 84.4%.

Take `CCOc1cccc(-c2nc(N)nc(Nc3ccccc3SSc3ccccc3Nc3nc(N)nc(-c4cccc(OCC)c4)n3)n2)c1`: the growth was 68%.

Regarding `Nc1n[nH]c2cccc(C#Cc3cccc(C(=O)Nc4cccc(C(F)(F)F)c4)c3)c12`, the growth is 63.2%.

For the compound `O=C(Nc1ccc(Cl)cc1)c1cc(NCc2cc(O)ccc2O)ccc1O`, the growth was 95.2%.

Turning to `COc1cc(/C=C2\COc3ccc(-c4ccccc4)cc3C2=O)cc(OC)c1`, the growth is 87.4%.

For `Cc1c(C(=O)NCCC(=O)NO)sc2ncnc(Nc3ccc(NC(=O)Nc4cccc(C(F)(F)F)c4)cc3)c12`, the growth was 97.9%.

For the compound `Cc1cc(C)c(S(=O)(=O)Oc2ccccc2[N+](=O)[O-])c(C)c1`, the growth was 60%.

For the compound `CCCC/C=N/NC(=S)NCc1ccccc1`, the growth was 98.6%.

For the compound `O=C(Nc1ccc(-c2ccc3c(c2)NC(=O)/C3=C\c2ccc[nH]2)cc1)NC1CC1`, the growth is 101%.

Regarding `NCCCCCCNc1cc(-c2cccc(OC(F)(F)F)c2)nc2ccc(N3CCCC3)cc12`, the growth is 81.2%.
